The text below walks through data of PubChem BioAssay (EPA / NIEHS).

Read-out in assay [1]: Thrombomodulin, THBD (gene 7056)
Description: BSK_CASM3C_Thrombomodulin: BioMAP Diversity Plus: CASM3C Assay for Thrombomodulin Biomarker Activity (AID 2283051).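 Further: thrombomodulin protein level measured by ELISA 24 h after dosing.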 As to conditions: primary human coronary artery smooth muscle cells; actives raise or lower the signal.

Read-out in assay [2]: Tissue Factor, F3 (gene 2152)
Description: BSK_CASM3C_TissueFactor: BioMAP Diversity Plus: CASM3C Assay for Tissue Factor Biomarker Activity (AID 2283052).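 Further: cell surface tissue factor protein level read by ELISA.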 To be noted: primary human coronary artery smooth muscle cells; actives raise or lower the signal.

Read-out in assay [3]: Interferon-gamma inducible Protein 10 (IP10), CXCL10 (gene 3627)
Description: BSK_hDFCGF_IP10: BioMAP Diversity Plus: hDFCGF Assay for Interferon-gamma inducible Protein 10 (IP10) Biomarker Activity (AID 2283053). As to conditions: primary human foreskin fibroblasts; actives raise or lower the signal. In outline:
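Cells: human dermal foreskin fibroblasts. Exposure: 24 h post-dosing. Detection: IP-10 ELISA, with values expressed against DMSO controls and fitted in both directions.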

Read-out in assay [4]: Urokinase-type plasminogen activator receptor (uPAR), PLAUR (gene 5329)
Nature of the assay: BSK_CASM3C_uPAR: BioMAP Diversity Plus: CASM3C Assay for Urokinase-type plasminogen activator receptor (uPAR) Biomarker Activity (AID 2283054).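 Further: cell-surface uPAR protein level quantified by ELISA.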 To be noted: primary human coronary artery smooth muscle cells; actives raise or lower the signal.

Read-out in assay [5]: Vascular cell adhesion molecule 1 (VCAM1), VCAM1 (gene 7412)
Nature of the assay: BSK_CASM3C_VCAM1: BioMAP Diversity Plus: CASM3C Assay for Vascular cell adhesion molecule 1 (VCAM1) Biomarker Activity (AID 2283055).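 Further: VCAM-1 protein level quantified by ELISA on the cells.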 To be noted: primary human coronary artery smooth muscle cells; actives raise or lower the signal.

Read-out in assay [6]: Collagen III, COL3A1 (gene 1281)
Description: BSK_hDFCGF_CollagenIII: BioMAP Diversity Plus: hDFCGF Assay for Collagen III Biomarker Activity (AID 2283056). As to conditions: primary human foreskin fibroblasts; actives raise or lower the signal. In outline:
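Human foreskin primary fibroblasts were exposed to test chemicals for 24 h, after which collagen III was quantified by ELISA. Activity was fitted bidirectionally against DMSO as negative control and baseline.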

Read-out in assay [7]: Epidermal growth factor receptor (EGFR), EGFR (gene 1956)
Description: BSK_hDFCGF_EGFR: BioMAP Diversity Plus: hDFCGF Assay for Epidermal growth factor receptor (EGFR) Biomarker Activity (AID 2283057). As to conditions: primary human foreskin fibroblasts; actives raise or lower the signal. In a few lines:
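Dosing human primary skin fibroblasts, then measuring surface EGFR by ELISA at 24 h, gives the endpoint; gains and losses relative to DMSO were fitted in both directions.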

Read-out in assay [8]: Interleukin-8 (IL8), CXCL8 (gene 3576)
Description: BSK_hDFCGF_IL8: BioMAP Diversity Plus: hDFCGF Assay for Interleukin-8 (IL8) Biomarker Activity (AID 2283058). To be noted: primary human foreskin fibroblasts; actives raise or lower the signal. In outline: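 hDFCGF human dermal fibroblasts; 24 h chemical exposure; IL-8 by ELISA; bidirectional curve fit vs DMSO baseline; gain or loss of signal scored.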

Read-out in assay [9]: Macrophage colony-stimulating factor (MCSF), CSF1 (gene 1435)
Description: BSK_hDFCGF_MCSF: BioMAP Diversity Plus: hDFCGF Assay for Macrophage colony-stimulating factor (MCSF) Biomarker Activity (AID 2283060). To be noted: primary human foreskin fibroblasts; actives raise or lower the signal. In outline: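 Human foreskin primary fibroblasts were treated with test chemical for 24 h, and M-CSF was then measured by ELISA. Data were fitted bidirectionally against DMSO as the negative control and activity baseline.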

The nature of assay [10]: BSK_hDFCGF_SRB: Viability Assessment in the BioMAP Diversity Plus: hDFCGF Assay (AID 2283061).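 Further: cells exposed to compound for 24 h before the read.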 As to conditions: primary human foreskin fibroblasts. In outline: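 Human foreskin primary fibroblasts were treated with compound and assessed 24 h after dosing. Total protein was measured by sulforhodamine B staining (0.1% SRB after 10% TCA fixation, 560 nm read) as a cytotoxicity marker, with bidirectional fitting against DMSO baseline.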

Read-out in assay [11]: TIMP metallopeptidase inhibitor 1 (TIMP1), TIMP1 (gene 7076)
Nature of the assay: BSK_hDFCGF_TIMP1: BioMAP Diversity Plus: hDFCGF Assay for TIMP metallopeptidase inhibitor 1 (TIMP1) Biomarker Activity (AID 2283062). As to conditions: primary human foreskin fibroblasts; actives raise or lower the signal. In outline:
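Primary human foreskin fibroblasts in the hDFCGF system were dosed with compound for 24 h, then TIMP-1 was measured by ELISA. Activity was fitted bidirectionally relative to DMSO control; parallel SRB staining assessed cytotoxicity.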

Read-out in assay [12]: Monokine induced gamma interferon (MIG), CXCL9 (gene 4283)
Nature of the assay: BSK_hDFCGF_MIG: BioMAP Diversity Plus: hDFCGF Assay for Monokine induced gamma interferon (MIG) Biomarker Activity (AID 2283063). To be noted: primary human foreskin fibroblasts; actives raise or lower the signal. In outline: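 ELISA read-out of MIG from primary human dermal fibroblasts 24 h post-dosing. Gain or loss of signal fitted bidirectionally, DMSO as baseline.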

Read-out in assay [13]: Matrix Metallopeptidase 1 (MMP1), MMP1 (gene 4312)
Nature of the assay: BSK_hDFCGF_MMP1: BioMAP Diversity Plus: hDFCGF Assay for Matrix Metallopeptidase 1 (MMP1) Biomarker Activity (AID 2283064). As to conditions: primary human foreskin fibroblasts; actives raise or lower the signal. In a few lines:
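MMP1 levels quantified by ELISA 24 h after dosing human dermal fibroblast cultures, with parallel SRB total-protein staining for overt cytotoxicity. Data fitted in both directions against DMSO baseline.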

Read-out in assay [14]: Vascular cell adhesion molecule 1 (VCAM1), VCAM1 (gene 7412)
Nature of the assay: BSK_hDFCGF_VCAM1: BioMAP Diversity Plus: hDFCGF Assay for Vascular cell adhesion molecule 1 (VCAM1) Biomarker Activity (AID 2283065).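 On AC50: VCAM-1 protein level quantified by ELISA after 24 h chemical exposure.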 To be noted: primary human foreskin fibroblasts; actives raise or lower the signal. In outline:
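Primary human foreskin fibroblasts (hDFCGF system) were dosed with chemical and VCAM-1 was measured by ELISA 24 h later. Bidirectional curve fitting used DMSO as negative control and activity baseline.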

Read-out in assay [15]: Plasminogen activator inhibitor-1 (PAI1), SERPINE1 (gene 5054)
Nature of the assay: BSK_hDFCGF_PAI1: BioMAP Diversity Plus: hDFCGF Assay for Plasminogen activator inhibitor-1 (PAI1) Biomarker Activity (AID 2283066). To be noted: primary human foreskin fibroblasts; actives raise or lower the signal. In outline:
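Fibroblasts from human foreskin were treated with test chemical. After 24 h, PAI-1 was measured by ELISA. Activity was fitted in both directions relative to DMSO.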

Read-out in assay [16]: Intercellular Adhesion Molecule 1 (ICAM1), ICAM1 (gene 3383)
Nature of the assay: BSK_KF3CT_ICAM1: BioMAP Diversity Plus: KF3CT Assay for Intercellular Adhesion Molecule 1 (ICAM1) Biomarker Activity (AID 2283067). To be noted: primary human keratinocytes with fibroblasts; actives raise or lower the signal. In a few lines: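 Human keratinocyte plus foreskin fibroblast primary co-culture was exposed to chemical for 24 h. ICAM-1 was then quantified by ELISA, and the data were fit bidirectionally against DMSO as the negative control and baseline.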

Read-out in assay [17]: Interferon-gamma inducible Protein 10 (IP10), CXCL10 (gene 3627)
Nature of the assay: BSK_KF3CT_IP10: BioMAP Diversity Plus: KF3CT Assay for Interferon-gamma inducible Protein 10 (IP10) Biomarker Activity (AID 2283068). To be noted: primary human keratinocytes with fibroblasts; actives raise or lower the signal. In a few lines:
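In a primary skin co-culture of keratinocytes and fibroblasts, IP-10 is quantified by ELISA at 24 h after dosing. SRB staining of parallel wells monitors overt toxicity. Curves are fitted both directions against DMSO.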

Assay [18] is described as follows: BSK_KF3CT_SRB: Viability Assessment in the BioMAP Diversity Plus: KF3CT Assay (AID 2283069). To be noted: primary human keratinocytes with fibroblasts. In a few lines:
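Cytotoxicity was gauged by SRB staining (0.1% SRB, 10% TCA fixation, 560 nm) of parallel cultures at 24 h. The cells were primary human skin keratinocytes co-cultured with fibroblasts, and activity was fitted in both directions against DMSO.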

Read-out in assay [19]: Interleukin-1 alpha (IL1a), IL1A (gene 3552)
Description: BSK_KF3CT_IL1a: BioMAP Diversity Plus: KF3CT Assay for Interleukin-1 alpha (IL1a) Biomarker Activity (AID 2283070). As to conditions: primary human keratinocytes with fibroblasts; actives raise or lower the signal. In outline:
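IL-1a was detected by ELISA 24 h after chemical treatment of a co-culture of human skin keratinocytes and foreskin fibroblasts. Gain or loss of signal was fitted against the DMSO baseline.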

Assay [20] is described as follows: BSK_hDFCGF_Proliferation: Cell Proliferation Assessment in the BioMAP Diversity Plus: hDFCGF Assay (AID 2283059).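 Further: curves fitted for both rise and fall of signal versus DMSO baseline.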 As to conditions: primary human foreskin fibroblasts. In outline: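 Primary human foreskin fibroblasts, sub-confluent; […]; 10% TCA fix, 0.1% SRB stain, A560 total protein. Gain/loss fitted bidirectionally vs DMSO control.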

Usually AC50 stands for the midpoint of the concentration-response curve, whichever way the signal moves.

Each structure is given as a SMILES string. The source made the active and inactive calls. How the source made its calls: active means hit-call score of the fitted dose curve at least 0.9, where 1 is the maximum; inactive means score below 0.9.

Consider `CCCN(CCC)c1c([N+](=O)[O-])cc(C(C)C)cc1[N+](=O)[O-]`, for which the AC50 was 20 µM (active) in assay [1]; 20 µM (active) in [3]; 9.07 µM (active) in assay [6]; 20 µM (active) in assay [7]; 6.75 µM (active) in assay [9]; 13.9 µM (active) in [10]. For the same molecule, the AC50 in assay [12] is 9.44 µM (active); in assay [14] it was 14.3 µM (active); in assay [15], 20 µM (active). Further, the outcome in assay [2], in assay [4], in [5], in assay [8], in [11] and in [13] was inactive. Also, the result in [16], in assay [17], in [18] and in assay [19] was inactive.

For the molecule `Cc1ccc(O)cc1C`, the outcome in assay [1], in assay [2], in assay [3], in assay [4], in assay [5] and in assay [6] was inactive. Moreover, the outcome in assay [7], in assay [8], in assay [9], in [10], in assay [11] and in assay [12] was inactive. Further, the outcome in assay [13], in assay [14], in assay [15], in assay [16], in assay [17] and in [18] was inactive. Besides, the outcome in [19] was inactive.

In the case of `N#Cc1c(-c2ccc(Cl)cc2)[nH]c(C(F)(F)F)c1Br`, the outcome in assay [1], in assay [7], in assay [8], in assay [13], in assay [16] and in assay [18] was inactive. In assay [19], the result was inactive. Further, the AC50 was 0.224 µM (active) in assay [2]; 20 µM (active) in assay [3]; 0.773 µM (active) in assay [4]; 30.1 µM (active) in assay [5]; 0.0161 µM (active) in assay [6]; 0.0566 µM (active) in assay [9]. For the same molecule, the AC50 was 3.97 µM (active) in [10]; 6.18 µM (active) in assay [11]; 20 µM (active) in [12]; 2.9 µM (active) in assay [14]; 0.39 µM (active) in assay [15]; 8 µM (active) in [17].

On to `COP(=O)(O)OC`, for which the outcome in assay [1], in [2], in assay [3], in [4], in [5] and in assay [6] was inactive. The outcome in assay [7], in [8], in [20], in [9], in assay [11] and in assay [12] was inactive. In addition, the outcome in [13], in assay [14], in assay [15], in assay [16], in [17] and in assay [18] was inactive. Besides, the outcome in assay [19] was inactive.

Take `CCCCc1ccccc1`: the outcome in [1], in assay [2], in [3], in assay [4], in assay [5] and in assay [6] was inactive. Besides, the outcome in assay [7], in assay [8], in [20], in assay [9], in [12] and in assay [13] was inactive. Moreover, the result in assay [14], in assay [15], in assay [16], in [17], in assay [18] and in [19] was inactive.

With `c1cc2c3c(cccc3c1)CC2`, the outcome in [1], in assay [2], in assay [3], in assay [4], in assay [5] and in [6] was inactive. Further, the outcome in assay [7], in assay [8], in [20], in assay [9], in assay [12] and in [13] was inactive. For the same molecule, the result in assay [14], in [15], in assay [16], in [17], in assay [18] and in assay [19] was inactive.

For `COCCOCCO`, the outcome in assay [1], in assay [2], in assay [3], in [4], in assay [5] and in assay [6] was inactive. Besides, the result in [7], in assay [8], in assay [9], in assay [10], in [11] and in assay [12] was inactive. The outcome in assay [13], in assay [14], in assay [15], in assay [16], in assay [17] and in assay [18] was inactive. Moreover, the outcome in [19] was inactive.
